Source: PubChem BioAssay (NCI)
This is part of a sample that, as a whole, favours compounds with a hit. Of some 83,000 tested, about 20% had one in any assay.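 Each cell line was grown in a 96-well plate and treated with one concentration of compound for 48 hours. Values below 10 were considered active.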 A number with no mark means an inactive call. The source made the active and inactive calls.

test system: HL-60(TB) leukemia; experiment: NCI-60 one-dose screen, 48 h (100 = growth as untreated, 0 = no growth, -100 = all killed); conditions: 10 µM unless noted

| Structure (SMILES) | growth |
| --- | --- |
| COC(=O)[C@]1(C)CC[C@]2(C)CC[C@]3(C)C(=CC(=O)[C@@H]4[C@@]5(C)CCC(=O)NC(C)(C)[C@@H]5CC[C@]43C)[C@@H]2C1 | 1.31% [100 µM] (active) |
| O=CC(OC(=O)c1ccccc1)C(OC(=O)c1ccccc1)C(COC(c1ccccc1)(c1ccccc1)c1ccccc1)OC(=O)c1ccccc1 (stereo not given) | -12.3% (active) |
| O=C(CCl)N1c2ccccc2Sc2ccc3ccccc3c21 | -44.1% (active) |
| O=Cc1ccc2nc(C(Cl)(Cl)Cl)ccc2c1 | 104% |
| CN1C(=O)N(C)C2C1NC(=S)N2/N=C/C=C/c1ccccc1[N+](=O)[O-] (stereo not given) | -34.9% (active) |
| Cc1ccc(S(=O)(=O)NCCNc2nccc(-c3c(-c4ccc(O)cc4)nc4sccn34)n2)cc1 | 155% |
| O=Nc1ccc2ccccc2c1O | 74.3% |
| COc1cc(-c2nc(SC(C)C)nc(Nc3ccccc3C)c2C#N)cc(OC)c1OC | 103% |
| CS(=O)(=O)c1cccnn1 | 108% |
| Cc1cc(Cl)ccc1Nc1nc(C(F)(F)F)ccc1C(=O)N/N=C/c1ccc(F)cc1 | -35.6% (active) |
| CC(=O)c1ccccc1NC(=O)C(C)(c1ccccc1)c1ccccc1 | 94.3% |
| COc1cc(/C=C/c2cc(/C=C/c3ccc(O)c(OC)c3)n(C(=O)c3ccccc3Br)n2)ccc1O | -23.9% (active) |
| Cc1ccc(NS(=O)(=O)c2ccc(-c3cnc(C4CC4)o3)cc2)cc1 | 24.3% |
| O=C(N=Nc1c(O)[nH]c2ccccc12)c1oc2ccccc2c1CN1CCN(c2ccccc2)CC1 | 49.8% |
| Nc1ccc(CCCCc2ccccc2)c(Cl)c1 | 78.7% |
| C1=C\COCc2cc(ccc2OCCN2CCCC2)Nc2nccc(n2)-c2cccc(c2)COC/1 | -34.6% (active) |
| CCCCCCCCCCCCCCC(C(=O)OCC)C(=O)OCC | 104% |
| CC[C@]12C=CCN3CC[C@@]4(c5ccc(OC)cc5N(C)[C@H]4[C@@](O)(C(=O)OC)[C@@H]1OC(=O)CCC(=O)N[C@@H](Cc1c[nH]c4ccccc14)C(=O)OC)[C@@H]32 | -5.33% (active) |
| Nc1c(C(=O)c2ccc(Cl)s2)sc2nc3c(cc12)CCCC3 | 106% |
| CCN(CC)c1ccc(N=Nc2cc(Cl)ccc2Cl)c(NC(=O)CCC(=O)O)c1 | 119% |

| Structure (SMILES) | growth |
| --- | --- |
| COc1ccc(/C=C/c2c(C(=O)/C=C/c3ccccc3)c(C)nc3ccccc23)cc1 | 6.07% (active) |
| OC1COC(OCc2ccccc2)C(O)C1O (stereo not given) | 101% |
| Cc1ccc(C(=O)N/N=C/c2ccc3c(c2)OCO3)cc1 | 90.4% |
| Cc1cc(=O)oc2cc(OCCn3c(C)nn(-c4ccc(Cl)cc4)c3=O)ccc12 | -5.7% (active) |
| CC(=O)O[C@H]1C(=O)[C@@]2(C)[C@H]([C@H](OC(=O)c3ccccc3)[C@]3(O)C[C@H](OC(=O)[C@H](OC(=O)CCC(=O)OC4CCC(S/N=C(N)/N=C(\N)N(C)C)CC4)[C@@H](NC(=O)c4ccccc4)c4ccccc4)C(C)=C1C3(C)C)[C@]1(OC(C)=O)CO[C@@H]1C[C@@H]2O (stereo not given in full) | 7.49% (active) |
| CN(C)C(=O)OCc1ccc2c(Cl)cc(Cl)c(O)c2n1 | 18.8% |
| O=C(CN1C(=O)/C(=C\c2ccc(Cl)cc2)SC1=S)Nc1ncc(Cc2ccc(Cl)cc2)s1 | 102% |
| Clc1ccc(COc2ccc(Nc3ncnc4onc(-c5ccccc5)c34)cc2)cc1 | 98.8% |
| O=C(CN1CCN(c2cc3c(cc2F)c(=O)c(C(=O)O)cn3C2CC2)CC1)Nc1nc(-c2ccc(Cl)cc2)cs1 | 19.6% |
| Cc1onc(-c2c(F)cccc2Cl)c1-c1ncc(-c2ccc(Br)cc2)o1 | 37.5% |
| COc1cc(/C(Cl)=C/C=C/C(=O)c2c(C)[n+]([O-])c3ccc(Cl)cc3[n+]2[O-])cc(OC)c1OC | 11.9% |
| CN(N)c1nc2sc3c(c2c(=O)[nH]1)CCCC3 | 102% |
| Clc1nc(Cl)c2ncn(-c3ccccc3)c2n1 | 46.1% |
| Cc1nc2sc(C(=O)Nc3cccc(Cl)c3C)c(N)c2cc1C(C)O (stereo not given) | -18.7% (active) |
| CC(=O)SC1CC(=O)C=C2CCC3C4CCC(=O)OC4(C)CCC3C21C (stereo not given) | 103% |
| COc1cc2cc(Oc3ccc(NC(=O)c4cc(C(F)(F)F)cc(C(F)(F)F)c4)cc3)c(C)nc2cc1OC | 50.4% |
| C=C1C(=O)O[C@H]2[C@H]1CC/C(COC(=O)NCc1[nH]nc3ccccc13)=C\CC[C@@]1(C)O[C@@H]21 | -51% (active) |
| CCOC(=O)c1ccc(Nc2sc(C(=O)c3cccc([N+](=O)[O-])c3)c(N)c2C#N)cc1 | 4.04% (active) |
| Cc1ccc(C)c2c1CCC2=O | 134% |
| c1ccc(Oc2c3ccccc3nc3ccccc23)cc1 | -16.4% (active) |
